Measurements reported in PubChem BioAssay.

test: inhibition of PAO1 biofilm formation – strain PAO1, LB-PBS medium, absorbance 600 nm, primary screen (AID 1176); further: test concentration not given here; details: P. aeruginosa PAO1 growth/biofilm, A600, 12 h; higher = more signal; call rule not given here

z-score, inactive:
O=C1OCCC/C=C\[C@H]2OC34C=CCN(Cc5ccccc5)C(=O)[C@H]3N(CCCCCO)C(=O)[C@@H]4C12 (stereo not given in full) -0.099
CO[C@H]1O[C@H](CO)[C@@H](OC(=O)Nc2ccc(C(F)(F)F)cc2)[C@H](OC(=O)Nc2ccccc2-c2ccccc2)[C@H]1OC(=O)Nc1ccccc1-c1ccccc1 3.43
COCCOC(=O)N1C(=O)[C@@]2(c3cc(C#CCCO)ccc31)[C@H](C(=O)N1CCN(c3ncccn3)CC1)[C@H]1C(=O)O[C@H](c3ccccc3)[C@H](c3ccccc3)N1[C@@H]2c1ccc(O)cc1 1.85
[N-]=[N+]=NCc1ccccc1[C@H]1OC(c2ccc(OCCCO)cc2)=N[C@@]1(Cc1ccccc1)C(=O)N1CCOCC1 0.841
C=CCC(OC(C)=O)[C@@H]1[C@@H](N(Cc2ccc(-c3ccccc3)cc2)C(=O)c2ccc(C)cc2)c2cc(OCCCO)ccc2N1C(=O)c1ccc2ccccc2c1 (stereo not given in full) -0.0877
CCCCC(O)C1C=CC2C(=O)N(C)C(=O)C2N1Nc1ccccc1 (stereo not given) 1.22
COCCOC(=O)N1C(=O)[C@@]2(c3cc(C#CCC(C(=O)OC)C(=O)OC)ccc31)[C@H](C(=O)N1CCCCCCC1)[C@H]1C(=O)O[C@H](c3ccccc3)[C@H](c3ccccc3)N1[C@@H]2c1ccccc1OCCO 1.45
COC(=O)[C@@]1(Cc2ccccc2)[C@H]2c3cc(C(=O)N4CCCC4)n(Cc4ccc(C(F)(F)F)nc4)c3C[C@H]2CN1C(=O)c1ccccc1 -0.374
CN1C(=O)[C@]2(CCS(=O)(=O)c3ccccc3)N=C(c3ccc(OCCCO)cc3)O[C@@H]2c2ccccc21 -0.0279
C=CCC(OC(C)=O)[C@@H]1[C@@H](N(Cc2cccc3ccccc23)C(=O)c2cccc3ccccc23)c2cc(OCCCO)ccc2N1C(=O)Cc1ccc2ccccc2c1 (stereo not given in full) -0.723
CCCCNC(=O)c1ccc(C#C[Si](C)(C)C)c(OC(C)=O)c1 -1.44
CCOC(=O)C1=CC[C@@H](c2ccccc2Cl)N(S(=O)(=O)c2ccc(C)cc2)[C@H]1c1cccc(OC)c1 0.34
Cc1ccc(F)cc1S(=O)(=O)N[C@@H]1CCN(Cc2ccc3c(c2)OCO3)C1 -0.177
C#CCN(C/C=C/c1ccccc1)[C@H](CO[Si](C)(C)C(C)(C)C)c1ccccc1 0.167
N[C@@H](Cc1ccccc1)Cn1cc(C2(O)CCCCC2)nn1 0.0672
COCCOC(=O)N1C(=O)[C@@]2(c3cc(C#CCC(C(=O)OC)C(=O)OC)ccc31)[C@H](c1ccc(OCCO)cc1)N1[C@H](c3ccccc3)[C@H](c3ccccc3)OC(=O)[C@H]1[C@@H]2C(=O)N1CCCCCCC1 0.83
COc1ccc(NC(=O)O[C@H]2[C@H](OC(=O)Nc3ccc4c(c3)OCO4)[C@H](OC(=O)Nc3ccc4c(c3)OCO4)[C@@H](OC)O[C@@H]2CO)cc1 0.826
COc1ccc(NN2C(C(O)c3cc(C(F)(F)F)cc(C(F)(F)F)c3)C=CC3C(=O)N(C4CCCCC4)C(=O)C32)cc1 (stereo not given) 1.21
COCCOC(=O)N1C(=O)[C@@]2(c3cc(C#Cc4ccc(OC)cc4)ccc31)[C@H](C(=O)Nc1nc3ccccc3s1)[C@H]1C(=O)O[C@H](c3ccccc3)[C@H](c3ccccc3)N1[C@@H]2c1ccccc1OCCO 1.89
C=C(COC)/C(=C/C[C@H](OC(=O)c1ccncc1)c1ccc(OCCO)cc1)c1cc(C(=O)OC)ccc1OC -0.505
COc1ccc([Si](C)(C)[C@H]2[C@H](CCO)O[C@@]3(C(=O)N(Cc4ccccc4)c4ccc(N(C=O)c5ccccc5)cc43)[C@@H]2C)cc1 2.58
C=CC[C@]1(C(=O)OC)N=C(c2ccc(OCCCO)cc2)O[C@H]1c1ccccc1N=[N+]=[N-] 0.935
COc1ccccc1CN1C(=O)c2ccccc2[C@](Cc2ccccc2I)(C(=O)NCCCN(C)C)[C@@H]1c1ccc(CO)cc1 1.57
CC1CC/C=C\[C@H]2OC34C=CCN(c5ccc(Cl)cc5)C(=O)[C@H]3N(CCCO)C(=O)[C@]4(C)C2C(=O)O1 (stereo not given in full) -0.897
CC[C@H](C)C(=O)O[C@H]1CC[C@]2(C)C3=C(CCC2C1(C)C)[C@]1(C)CC[C@H]([C@H](C)CCCC(C)C)[C@@]1(C)CC3 (stereo not given in full) -0.283
